hNpr1 antagonist – Natriuretic polypeptide receptor (hNpr1) antagonism - Primary qHTS | Atrial natriuretic peptide receptor 1 (Homo sapiens), P16066 | hit rate 1.6% among 76,000 | Potency, µM (titrated, usually from 46.3 µM), for the others: at the top dose activity change, negative = inhibition, hits mostly inhibitors | HEK293 hNpr1 GloSensor cGMP, ANP-stimulated luminescence | AID 1347048, 2019; further: on the % scale 0 is the no-effect control and ±100 the full control effect; nearly all actives have a fitted effect of over 60% in size
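Compound pre-incubated 30 min at room temperature on GloSensor-loaded HEK293 cells stably carrying hNpr1 and the pGS-40F cGMP biosensor. Stimulation uses hNppA at 0.1 nM final; luminescence is taken at baseline and 20 min post-agonist.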
GPT2 inh – Primary qHTS assay for inhibitors of Glutamate pyruvate transaminase 2 (GPT2); Alanine aminotransferase 2 (Homo sapiens), Q8TD30; hit rate 0.25% among 100,000; Recombinant GPT2, coupled pyruvate oxidase/HRP Amplex Red fluorescence; Potency, µM (doses to about 57.7 µM), without a hit: top-dose activity change, negative = inhibition, actives largely listed as inhibitors; active means well fitted inhibition curve with a large enough effect; inconclusive means small, poorly fitted or top-dose-only effect; further: on the % scale 0 is the no-effect control and ±100 the full control effect; nearly all actives have a fitted effect of over 60% in size
Target sequence (Q8TD30 whole entry, looked up): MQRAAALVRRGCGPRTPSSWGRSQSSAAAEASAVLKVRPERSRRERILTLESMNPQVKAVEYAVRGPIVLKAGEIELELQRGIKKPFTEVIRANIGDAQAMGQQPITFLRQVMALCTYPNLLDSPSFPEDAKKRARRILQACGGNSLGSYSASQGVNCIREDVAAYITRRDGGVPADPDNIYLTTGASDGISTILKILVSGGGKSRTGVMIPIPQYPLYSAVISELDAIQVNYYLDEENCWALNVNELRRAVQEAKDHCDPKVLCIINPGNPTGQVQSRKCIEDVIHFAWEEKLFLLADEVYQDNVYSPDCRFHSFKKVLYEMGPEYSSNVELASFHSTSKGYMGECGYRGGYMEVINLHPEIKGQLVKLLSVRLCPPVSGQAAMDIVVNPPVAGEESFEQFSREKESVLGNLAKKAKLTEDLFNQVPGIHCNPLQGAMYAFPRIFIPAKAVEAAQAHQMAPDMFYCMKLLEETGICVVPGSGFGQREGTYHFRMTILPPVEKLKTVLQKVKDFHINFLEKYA
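Fluorescence read-out: pyruvate from GPT2 turnover coupled to pyruvate oxidase, HRP and Amplex Red (0.2mM ThPP, 0.2U/mL PO and HRP, 50uM Amplex final). Substrates 250uM a-KG, 2mM L-alanine; enzyme 10ng/uL; 30 min RT.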
NPR1 antag cnf – Natriuretic polypeptide receptor (hNpr1) antagonism - Confirmation; AID 1347044, 2019; hit rate 76% among 1,400; shares compounds with hNpr1 antagonist; HEK293 hNpr1 cGMP GloSensor luminescence, ANP-stimulated; Potency, µM (highest dose often 57.6 µM), for inactives: at the highest dose activity change, negative = inhibition, usual class: inhibitors; further: nearly all actives have a fitted effect of over 70% in size
Npr2 selectivity – Natriuretic polypeptide receptor (hNpr2) antagonism - Subtype selectivity assay. shares compounds with hNpr1 antagonist. HEK293 hNpr2 GloSensor cGMP luminescence, CNP-stimulated. Potency, µM (top dose mostly 57.6 µM), for inactives: at the top dose activity change, negative = inhibition, hits mostly inhibitors. hit rate 67% among 1,400. AID 1347046, 2019; further: nearly all actives have a fitted effect of over 70% in size
FLuc counter – Natriuretic polypeptide receptor (hNpr1) antagonism - Confirmation firefly luciferase (FLuc) inhibition counterscreen. purified FLuc enzyme, luminescence, Km substrate. shares compounds with hNpr1 antagonist. hit rate 0.7% among 1,400. Potency, µM (doses to about 57.6 µM), for inactives: at the highest dose activity change, negative = inhibition, usual class: inhibitors; active means well fitted inhibition curve with a large enough effect; inconclusive means small, poorly fitted or top-dose-only effect; further: 0% is about no effect
GloSensor cGMP – Natriuretic polypeptide receptor (hNpr1) antagonism - Counterscreen GloSensor control cell line; shares compounds with hNpr1 antagonist; HEK293 GloSensor cGMP, SNP-stimulated, luminescence; Potency, µM (top dose mostly 57.6 µM), for the others: top-dose activity change, negative = inhibition, actives largely listed as inhibitors; hit rate 69% among 1,400; AID 1347051, 2019; further: on the % scale 0 is the no-effect control and ±100 the full control effect; nearly all actives have a fitted effect of over 70% in size
* marks the source's active call; other numbers are inactive results; i = inactive; ? = inconclusive; . = no result shown; [ ] = another dose, or the depositor's remark. This excerpt belongs to a sample that is enriched for hits. Unless noted, the call rests on the fitted dose curve. Potency means the concentration at half of the fitted maximal effect.

SMILES	hNpr1 antagonist	GPT2 inh	NPR1 antag cnf	Npr2 selectivity	FLuc counter	GloSensor cGMP
CN1CCN(c2ccc3ncc(Nc4ccc(F)cc4)n3n2)CC1	1%[70.6 µM]	?	.	.	.	.
COc1ccccc1CCC(=O)N1CCC(Cc2nc(-c3ccc(F)cc3)no2)CC1	?	i	.	.	.	.
CC1(CCCCc2ccccc2)COc2ccc(C(=O)NC3CC3)cc2N1 (stereo not drawn)	20µM*	-12%[88.5 µM]	35µM*	28µM*	-1%[86.2 µM]	18µM*
CC1CCN(C(=O)CN2C(=O)NC(c3ccccc3)C3=C2COC3=O)CC1 (stereo not drawn)	6%	2%	.	.	.	.
O=C(NC1CCCCCCC1)c1nnn2c1COC(c1ccc(F)cc1)C2 (stereo not drawn)	?	i	?	?	-1%	?
CN(CC1CCOC1)S(=O)(=O)c1ccc(F)c(F)c1 (stereo not drawn)	3%	i	.	.	.	.
O=C(NCCc1ccccn1)c1cc2n(n1)CC(c1ccc(Br)cc1)OC2 (stereo not drawn)	11µM*	-3%	22µM*	24µM*	-13%	24µM*
CC1Oc2ccc(NC(=O)Cc3ccccc3)cc2CN(Cc2ccc(Cl)cc2)C1=O (stereo not drawn)	11µM*	-1%	22µM*	19µM*	4%	17µM*
COCc1nc(N2CC3C[C@@H]4CC2C[C@H](C3)C4)c2cnn(C)c2n1	2%	3%	.	.	.	.
COCC1CN(C2CCC2)CC12CCN(C(=O)COc1ccc(F)cc1)CC2 (stereo not drawn)	-13%	i	.	.	.	.
CN(C)Cc1nnc(C2CC(NC(=O)c3ccc4c(c3)CCO4)C2)n1C (stereo not drawn)	-1%	5%	.	.	.	.
CN1CCN(Cc2ccccc2Oc2ccc(C(F)(F)F)cn2)CC1	2%	-2%	.	.	.	.
O=C(c1cccnc1)N1CCN(c2cc(-c3cccs3)[nH]n2)CC1	-3%	-5%	.	.	.	.
Cc1cc2c(N3CCC(NCc4noc(C5CCC5)n4)CC3)ncnc2s1	2µM*	-1%	1.5µM*	3.1µM*	2%	1.7µM*
O=C(c1cccnc1N1CC2CC(C1)[C@H]1CCCC(=O)N1C2)N1CC=C(c2ccccc2)CC1 (stereo partly drawn)	-10%	i	.	.	.	.
COc1ccccc1C(=O)Nc1ccc([C@H]2OCC(=O)N(Cc3cccnc3)[C@@H]2CO)cc1	5%	1%	.	.	.	.
CCOC(=O)CNC(=O)CCc1conc1-c1ccc(OC)cc1	-7%	2%	.	.	.	.
O=C1N(Cc2ccccc2F)CCOC12CCN(Cc1ccccc1F)CC2	-8%[70.6 µM]	2%[88.5 µM]	.	.	.	.
CC(C)(C)CN[C@@H]1CO[C@H](CNS(=O)(=O)c2ccccc2)[C@H]1O	-2%[70.6 µM]	4%[88.5 µM]	.	.	.	.
Cc1ccc(NC(=O)O[C@@H]2CC[C@]3(C)[C@H](CC[C@H]4OC(=O)C[C@H]43)[C@]2(C)CO)cc1	?	1%[88.5 µM]	?	?	-5%[86.2 µM]	40µM*
COc1ccc(-c2nc(C)nc3c2CCN(Cc2cccc4ccccc24)CC3)cc1	3%	i	.	.	.	.
C[S+](=O)([O-])CCn1ncc2cc(OCc3cccc(-c4ccoc4)c3)ccc21	?	-14%[88.5 µM]	.	.	.	.
COc1ccccc1C(=O)N1CCC(Cc2nc(-c3ccccc3)no2)CC1	?	1%	.	.	.	.
CN1CCOc2c(C(=O)NCCC(N)=O)cc(-c3ccccc3)cc21	1%[70.6 µM]	i	.	.	.	.
COc1ccccc1-c1ccc(CN2C3CCC2CN(C(=O)c2ccncc2)C3)cc1	.	4%	.	.	.	.
COc1ccc(C2Cn3nnc(-c4noc(-c5ccc(C)c(F)c5)n4)c3CO2)cc1 (stereo not drawn)	0%	-5%	.	.	.	.
COc1cccc(CN2CCC(Oc3ccccc3-c3nc(-c4ccncc4)no3)C2)c1 (stereo not drawn)	?	1%	?	?	?	0%
